Results published in PubChem BioAssay.
For some of these results: Entries with a potency or affinity are not part of this list. Calls of active or inactive are those of the source. Unless noted, no rule for the calls is given here.

Each compound was assayed against Protein kinase 7 (PK7), Plasmodium falciparum 3D7 (PF3D7_0213400) (UniProt Q7YTF7) (assay: inhibition of Plasmodium PK7 catalytic activity – biochemical, TCAMS antimalarial set, Kinase-Glo luminescence (AID 1159587)). Conditions: recombinant PfPK7, Kinase-Glo ATP depletion luminescence.
Protein kinase 7 (PK7), Plasmodium falciparum 3D7 (PF3D7_0213400), sequence (Q7YTF7 1-343): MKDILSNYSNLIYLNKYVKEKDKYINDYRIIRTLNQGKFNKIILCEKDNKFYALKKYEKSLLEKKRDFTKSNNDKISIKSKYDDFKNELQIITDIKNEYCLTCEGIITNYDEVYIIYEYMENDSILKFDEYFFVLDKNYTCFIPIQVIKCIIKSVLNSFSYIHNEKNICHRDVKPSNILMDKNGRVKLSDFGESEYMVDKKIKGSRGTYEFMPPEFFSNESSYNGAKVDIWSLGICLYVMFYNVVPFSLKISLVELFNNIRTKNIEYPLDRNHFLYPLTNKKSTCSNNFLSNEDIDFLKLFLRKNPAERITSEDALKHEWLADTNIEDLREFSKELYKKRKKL

outcome, inactive:
O=C(Cc1ccc(Nc2nccc(Nc3cccc4[nH]ncc34)n2)cc1)Nc1ccc(C(F)(F)F)cc1, Cc1ccc(S(=O)(=O)Nc2ccc(Nc3nccc(Nc4cccc5[nH]ncc45)n3)cc2)cc1, CCN(CC)CCNc1nccc(N(C)c2ccc(NC(=O)Nc3cc(C(F)(F)F)ccc3F)cc2)n1, N#Cc1cnc(Nc2ccc(Oc3ccccc3)cc2)nc1Nc1cccc(S(N)(=O)=O)c1, CN(c1ccc(NC(=O)Nc2cc(C(C)(C)C)on2)cc1)c1ccnc(NCCN2CCOCC2)n1, O=C(O)c1cccnc1Sc1ccc(Cl)cc1, C#CCNC(=O)c1ccc(-c2ccnc(Nc3cccc(CCCN4CCOCC4)c3)n2)s1, C(=N\Nc1nccc2sc(-c3ccccc3)cc12)/c1cccnc1, CC(=O)c1ccc(NC(=O)Nc2ccc(N(C)c3ccnc(Nc4cccc(CS(C)(=O)=O)c4)n3)cc2)cc1, COc1c(CN2CCOCC2)cccc1-c1cc2c(-c3ccc(C(=O)O)c(C(C)C)c3)ccnc2[nH]1, CN(C)CC(O)COc1ccc(Nc2ncc([N+](=O)[O-])c(Nc3ccccc3O)n2)cc1 (centres undefined), CS(=O)(=O)Cc1cccc(Nc2ncc(Cl)c(Nc3cccnc3C(N)=O)n2)c1, N#CCc1ccc(Nc2nccc(Nc3ccc(Oc4ccccc4)cc3)n2)cc1, CCN(CC)CCCNc1nccc(N(C)c2ccc(NC(=O)Nc3cc(C(F)(F)F)ccc3F)cc2)n1, Cn1nc(-c2ccc(NC(=O)Nc3ccc4ccccc4c3)c(F)c2)c2cnc(NCCN3CCOCC3)nc21, CCNC(=O)Nc1ccc(-c2cnc(N)c(-c3nc4ccc(OC)cc4[nH]3)c2)cc1, CC(C)(CN)c1nc(-c2ccc(Br)c(O)c2)c(-c2ccncc2)[nH]1, Oc1cc(-c2nc(-c3ccccc3)[nH]c2-c2ccncc2)ccc1Cl, CC(C)(NCc1ncc[nH]1)c1nc(-c2ccc(Cl)c(O)c2)c(-c2ccncc2)[nH]1, CN1CCC(NC(=O)c2cccc(Nc3cc(Nc4cccc(Br)c4)ncn3)c2)CC1, Cn1cnc2c(Nc3ccncc3)nc(-c3ccc4c(c3)OCO4)nc21, O=C(Nc1cccc(-c2nn3ccccc3c2-c2ccnc(Nc3ccc(-c4ccn[nH]4)cc3)n2)c1)c1c(F)cccc1F, CC(C)(CNC(=O)C1CCN(Cc2ccc(Cl)cc2)CC1)c1nc(-c2ccc(Cl)c(O)c2)c(-c2ccncc2)[nH]1, CS(=O)(=O)Cc1ccc(Nc2ncc(Cl)c(Nc3cccnc3C(N)=O)n2)cc1, Nc1ncc(-c2cccc(F)c2)cc1-c1nc2ccc(F)cc2[nH]1, CN(c1ccc(NC(=O)Nc2cccc(Cl)c2)cc1)c1ccnc(N)n1, CC(=O)Nc1nc(C)c(-c2csc(Nc3ccc(Cl)cc3)n2)s1, CN(C)CCOc1ccc(-c2cc(-c3ccc(Cl)c(O)c3)c(-c3ccnc(N)n3)o2)cc1, COc1c(CN2CCCC2)cccc1-c1cc2c(-c3ccc(C(=O)O)c(C(C)C)c3)ccnc2[nH]1, NS(=O)(=O)c1cccc(Nc2nccc(-c3cnn4ncccc34)n2)c1, CN(c1ccc2c(c1)nc(NCc1ccccc1)n2C)c1ccnc(Nc2ccc(CS(C)(=O)=O)cc2)n1, CC(C)(CNC(=O)[C@H]1CCCN1)c1nc(-c2ccc(Cl)c(O)c2)c(-c2ccncc2)[nH]1, Nc1ncc(-c2cn[nH]c2)cc1-c1nc2ccc(Cl)cc2[nH]1, Cc1ccc(Nc2nc3cc(Nc4ccnc(Nc5cccc(CS(C)(=O)=O)c5)n4)ccc3o2)cc1, N=C(N)c1ccc(Nc2nccc(Nc3nc(-c4ccccc4)cs3)n2)cc1, N=C(N)c1ccc(Nc2nc(Nc3ccc(-c4ccccc4)cc3)ncc2[N+](=O)[O-])cc1, CN(c1ccc(NC(=O)Nc2cc(C(F)(F)F)ccc2F)cc1)c1ccnc(NCCN2CCOCC2)n1, Cc1cc(Nc2nc(Nc3cccc(Cl)c3)nc3ccccc23)n[nH]1, COc1cccc(-n2ncc3c(N/N=C/c4ccc(CN(C)CCN(C)C)cc4)ncnc32)c1, CN(c1ccc2c(c1)nc(NCc1ccc(F)cc1)n2C)c1ccnc(Nc2ccc(CS(C)(=O)=O)cc2)n1

These compounds were tested against Calcium-dependent protein kinase 4 (Plasmodium falciparum (isolate 3D7)) (UniProt Q8IBS5) (assay: PfCDPK4 kinase inhibitors, biochemical, TCAMS library (AID 1159588; cut-off not given, nearly all actives have IC50 up to about 0.91 µM)). Conditions: recombinant PfCDPK4, Kinase-Glo ATP depletion luminescence.
Calcium-dependent protein kinase 4 (Plasmodium falciparum (isolate 3D7)), sequence (Q8IBS5 whole entry, looked up): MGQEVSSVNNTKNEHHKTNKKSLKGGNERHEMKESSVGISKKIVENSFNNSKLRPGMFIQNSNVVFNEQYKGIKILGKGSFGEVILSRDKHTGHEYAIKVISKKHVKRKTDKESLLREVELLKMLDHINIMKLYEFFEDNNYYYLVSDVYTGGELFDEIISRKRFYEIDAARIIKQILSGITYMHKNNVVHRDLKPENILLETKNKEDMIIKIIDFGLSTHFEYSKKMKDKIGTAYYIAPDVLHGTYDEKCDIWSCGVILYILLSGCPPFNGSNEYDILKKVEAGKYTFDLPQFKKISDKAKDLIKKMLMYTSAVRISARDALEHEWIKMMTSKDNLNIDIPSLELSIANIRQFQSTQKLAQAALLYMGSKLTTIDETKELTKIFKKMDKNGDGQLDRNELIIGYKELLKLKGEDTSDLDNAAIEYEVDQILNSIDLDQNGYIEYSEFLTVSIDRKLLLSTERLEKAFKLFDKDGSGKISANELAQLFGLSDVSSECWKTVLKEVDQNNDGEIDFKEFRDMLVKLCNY

outcome, inactive:
O=C(Cc1ccc(Nc2nccc(Nc3cccc4[nH]ncc34)n2)cc1)Nc1ccc(C(F)(F)F)cc1, Cc1ccc(S(=O)(=O)Nc2ccc(Nc3nccc(Nc4cccc5[nH]ncc45)n3)cc2)cc1, CCN(CC)CCNc1nccc(N(C)c2ccc(NC(=O)Nc3cc(C(F)(F)F)ccc3F)cc2)n1, N#Cc1cnc(Nc2ccc(Oc3ccccc3)cc2)nc1Nc1cccc(S(N)(=O)=O)c1, CN(c1ccc(NC(=O)Nc2cc(C(C)(C)C)on2)cc1)c1ccnc(NCCN2CCOCC2)n1, O=C(O)c1cccnc1Sc1ccc(Cl)cc1, C#CCNC(=O)c1ccc(-c2ccnc(Nc3cccc(CCCN4CCOCC4)c3)n2)s1, C(=N\Nc1nccc2sc(-c3ccccc3)cc12)/c1cccnc1, CC(=O)c1ccc(NC(=O)Nc2ccc(N(C)c3ccnc(Nc4cccc(CS(C)(=O)=O)c4)n3)cc2)cc1, COc1c(CN2CCOCC2)cccc1-c1cc2c(-c3ccc(C(=O)O)c(C(C)C)c3)ccnc2[nH]1, CN(C)CC(O)COc1ccc(Nc2ncc([N+](=O)[O-])c(Nc3ccccc3O)n2)cc1 (centres undefined), CS(=O)(=O)Cc1cccc(Nc2ncc(Cl)c(Nc3cccnc3C(N)=O)n2)c1, N#CCc1ccc(Nc2nccc(Nc3ccc(Oc4ccccc4)cc3)n2)cc1, CCN(CC)CCCNc1nccc(N(C)c2ccc(NC(=O)Nc3cc(C(F)(F)F)ccc3F)cc2)n1, Cn1nc(-c2ccc(NC(=O)Nc3ccc4ccccc4c3)c(F)c2)c2cnc(NCCN3CCOCC3)nc21, CCNC(=O)Nc1ccc(-c2cnc(N)c(-c3nc4ccc(OC)cc4[nH]3)c2)cc1, CC(C)(CN)c1nc(-c2ccc(Br)c(O)c2)c(-c2ccncc2)[nH]1, Oc1cc(-c2nc(-c3ccccc3)[nH]c2-c2ccncc2)ccc1Cl, CC(C)(NCc1ncc[nH]1)c1nc(-c2ccc(Cl)c(O)c2)c(-c2ccncc2)[nH]1, CN1CCC(NC(=O)c2cccc(Nc3cc(Nc4cccc(Br)c4)ncn3)c2)CC1, Cn1cnc2c(Nc3ccncc3)nc(-c3ccc4c(c3)OCO4)nc21, CC(C)(CNC(=O)C1CCN(Cc2ccc(Cl)cc2)CC1)c1nc(-c2ccc(Cl)c(O)c2)c(-c2ccncc2)[nH]1, CS(=O)(=O)Cc1ccc(Nc2ncc(Cl)c(Nc3cccnc3C(N)=O)n2)cc1, Nc1ncc(-c2cccc(F)c2)cc1-c1nc2ccc(F)cc2[nH]1, CN(c1ccc(NC(=O)Nc2cccc(Cl)c2)cc1)c1ccnc(N)n1, CC(=O)Nc1nc(C)c(-c2csc(Nc3ccc(Cl)cc3)n2)s1, CN(C)CCOc1ccc(-c2cc(-c3ccc(Cl)c(O)c3)c(-c3ccnc(N)n3)o2)cc1, COc1c(CN2CCCC2)cccc1-c1cc2c(-c3ccc(C(=O)O)c(C(C)C)c3)ccnc2[nH]1, NS(=O)(=O)c1cccc(Nc2nccc(-c3cnn4ncccc34)n2)c1, CN(c1ccc2c(c1)nc(NCc1ccccc1)n2C)c1ccnc(Nc2ccc(CS(C)(=O)=O)cc2)n1, CC(C)(CNC(=O)[C@H]1CCCN1)c1nc(-c2ccc(Cl)c(O)c2)c(-c2ccncc2)[nH]1, Nc1ncc(-c2cn[nH]c2)cc1-c1nc2ccc(Cl)cc2[nH]1, Cc1ccc(Nc2nc3cc(Nc4ccnc(Nc5cccc(CS(C)(=O)=O)c5)n4)ccc3o2)cc1, N=C(N)c1ccc(Nc2nccc(Nc3nc(-c4ccccc4)cs3)n2)cc1, N=C(N)c1ccc(Nc2nc(Nc3ccc(-c4ccccc4)cc3)ncc2[N+](=O)[O-])cc1, CN(c1ccc(NC(=O)Nc2cc(C(F)(F)F)ccc2F)cc1)c1ccnc(NCCN2CCOCC2)n1, Cc1cc(Nc2nc(Nc3cccc(Cl)c3)nc3ccccc23)n[nH]1, COc1cccc(-n2ncc3c(N/N=C/c4ccc(CN(C)CCN(C)C)cc4)ncnc32)c1, CN(c1ccc2c(c1)nc(NCc1ccc(F)cc1)n2C)c1ccnc(Nc2ccc(CS(C)(=O)=O)cc2)n1
